The values below come from PubChem BioAssay AID1159506 (National Center for Advancing Translational Sciences (NCATS), 2015).

Over roughly 59,000 sequences, the read-out has its median near -0.00055; the lowest 2% begin near -2. Many of the other results were omitted from the sample, so the lowest values are more common in it than they were.

This experiment can be described thus: Identification of proteins required for the processing of the EWS-FLI1 nascent transcript.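 Note: robust z of luciferase light less the median z of siRNAs with the same seed.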 The following applies: TC32 Ewing sarcoma NR0B1-luc vs CMV-luc (EWS-FLI1 target promoter against control promoter), 48 h; screened at 20 nM (by protocol). In outline: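 Readout: OneGlo luminescence, 48 h post-transfection, TC32-NR0B1-luc vs TC32-CMV-luc in parallel. siRNA 20 nM final, RNAiMax lipid, 600 cells/well; z-score-MAD transformed, then seed-adjusted.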
On to AUUGCUCUGAAGUGAAUUC against LMO4, for which the seed-corrected z-score came to -0.726.

UCUCUAAACAGGUCCCAAG against PDX1 displayed a seed-corrected z-score of 0.0859.

Turning to UUUGAUUUCAGCAUCUUCC against TSKS, the seed-corrected z-score is -3.12.

Sequence AUAAGCAACACCAUUAUGG against BOLL came in with a seed-corrected z-score of 1.08.

UCUUGGUCAGGUUUCCUCG against MUSTN1 gave a seed-corrected z-score of -0.107.

Turning to UAACCGUUCCCGCAAACAC against TFAP2E, the seed-corrected z-score was found to be -0.2.

UCGUUUCUGUGCUCCGUCC against PCP2: the seed-corrected z-score was found to be 0.0855.

As to AGCUUGGAGAGUUUAGCCC against SLC46A1, the seed-corrected z-score is 0.256.

In turn, UCUCUUUCCUCUGCGUGCG against GDF7 gave a seed-corrected z-score of -2.92.

For UCUCCAACCAAUUGCCUCC against LOC200726, the seed-corrected z-score is -0.147.

Turning to UUACUUAGUCUUGUGGUGG against HIST1H2AJ, the seed-corrected z-score was 0.917.

AAACUAAUGAAAUAGUGCC against GPR39 returned a seed-corrected z-score of -0.0661.

The sequence UAUGAAUCCAGAUUGAACU against CXCL1 registered a seed-corrected z-score of 0.898.

Regarding UUACUUUGUAGAUACAACA against FAM201A, the seed-corrected z-score is -1.74.

UAGUCGAACACCAAGAGGG against CDH3 yielded a seed-corrected z-score of -0.271.

AGACAUAACACCUUCUUCA against RPL10A displayed a seed-corrected z-score of -2.86.

In the case of UCUUCGUUGAGUGCAUCCC against SOCS2-AS1, the seed-corrected z-score stood at -0.904.

In the case of UACGCGGGCAAACUUCUCC against LRRC14, the seed-corrected z-score was 0.0562.

Sequence UAGACUGUCACGUUGUAUG against SEZ6L returned a seed-corrected z-score of 0.278.

For UAUGUCCCAAAUAUACACC against SLC36A3, the seed-corrected z-score is 0.459.

For UUGGUUGUCAUGAUCAGUG against PAPD7, the seed-corrected z-score was 0.333.

As for UCAAACACCAGGGUGAGGG against CDK18, the seed-corrected z-score is -0.15.

Take AAGCUUGUAAGUAUAGACG against SF3B3: the seed-corrected z-score is -2.14.

Regarding UCAGGUUCUUUGUCUGACC against IRS1, the seed-corrected z-score is -1.53.

Sequence UGCAUGACAAACAAAUUCC against GATAD1 came in with a seed-corrected z-score of 0.136.

Take UCCAUGUUGACUAAGAUUC against GRHL3: the seed-corrected z-score was -0.595.

UGCGGAUACAGAUCACUCC against WDR87 had a seed-corrected z-score of -2.28.

The sequence UCUCGUUAGUGAUUAAGUC against SULF1 displayed a seed-corrected z-score of -0.403.

ACAGGAGCCACCCUAAAAG against WDR86: the seed-corrected z-score was 0.75.

In turn, UAUAUCCACAGUGCGGAUC against RAB13 displayed a seed-corrected z-score of 0.253.

In the case of UAGGUGAUAUCUCUCCGCC against TGM4, the seed-corrected z-score was -0.284.

For UACAAUAAAAGAAGCAUCU against PIGY, the seed-corrected z-score was 0.157.

UAUAUGAUUAACAAAACGG against XKR3 had a seed-corrected z-score of 0.439.

Sequence AAACUAGUAACUCCUCGUC against PRDM8 yielded a seed-corrected z-score of -2.41.

Sequence UGAUGAAGUAGGUCACGGC against SLC29A4 gave a seed-corrected z-score of 0.41.

The sequence UUCGCUGAAAAGAAACUGG against PHRF1 showed a seed-corrected z-score of -0.139.

As to UCUUCUUCACGAGUUGAGG against GPRC5A, the seed-corrected z-score was -0.133.
